MCF10A rerep = DNA re-replication induction in MCF 10a cells; MCF 10A DNA re-replication, Hoechst nuclear intensity, 48 h; Potency, µM (top dose mostly 46.1 µM), inactives show at the highest dose activity, positive = re-replication, most hits filed as activators; hit rate 2.9% among 350,000; AID 624296; also: potency is read from the fitted curve at half-maximal effect; % of control where 0% means no effect; nearly all actives have a fitted effect of over 50% in size
SW480 rereplic = DNA re-replication induction in SW480 cells; hit rate 1.8% among 340,000; Potency, µM (titrated, usually from 46.1 µM), for the others: at the highest dose re-replication activation, usual class: activators; AID 624297; SW480 DNA re-replication, Hoechst DNA content imaging, 48 h; also: potency is read from the fitted curve at half-maximal effect; % of control where 0% means no effect; nearly all actives have a fitted effect of over 55% in size
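Treated cells incubate 48 hr (37 C, 5% CO2), are stained 40 min with Hoechst, and nuclear fluorescence is enumerated; a rise in nuclei with high DNA signal marks re-replication.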
KB-3-1 cytotox = KB-3-1 parental cell cytotoxicity; KB-3-1 viability, CellTiter-Glo ATP luminescence, 72 h; hit rate 1.4% among 400,000; AID 1347075; Potency, µM (titrated, usually from 46.1 µM), usual class: cytotoxic; also: potency is read from the fitted curve at half-maximal effect; % is scaled to controls: 0 for no effect and ±100 for the full control effect; nearly all actives have a fitted effect of over 60% in size
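Cytotoxicity measured as CellTiter-Glo luminescence after 72 h at 37 C. Compound titrations were pinned onto drug-naive KB-3-1 parental adenocarcinoma cells grown in DMEM with 10% FBS, and normalized data fitted to concentration-response curves.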
KCNH2 3.1 block = blocks the human KCNH2 3.1 channel isoform; U2OS KCNH2 3.1, thallium flux FluxOr; stronger effect = lower value; activity change, % (tested at about 1.8 µM); hit rate 0.95% among 340,000; AID 720553;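 active = maximum activity change below -70%; inconclusive = maximum activity change from -70% to -50%; inactive = maximum activity change above -50%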;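 also: thallium influx rate constant from kinetic fluorescence after stimulation buffer; % is scaled to controls: 0 for no effect and ±100 for the full control effect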
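FluxOr-based Tl+ influx in U2OS cells transduced with KCNH2 3.1 virus; rate constants normalized to DMSO controls.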
KB-V1 cytotox = KB-V1 MDR subline cytotoxicity; KB-V1 MDR cells viability, CellTiter-Glo, 72 h; Potency, µM (series often up to 46.1 µM), usual class: cytotoxic; hit rate 3.4% among 400,000; also: potency is read from the fitted curve at half-maximal effect; % is scaled to controls: 0 for no effect and ±100 for the full control effect; nearly all actives have a fitted effect of over 60% in size
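Compound-treated KB-V1 multidrug-resistant cells, 72 h, 37 degrees C; viability by CellTiter-Glo. Fitted qHTS curves give the values.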
hERG WT inh = KCNH2 (human, wildtype) channel inhibition | AID 720551 | hit rate 0.37% among 340,000 | U2OS, BacMam KCNH2, thallium flux FluxOr; stronger effect = lower value | activity change, % at 1.84 µM;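 active = maximum activity change below -70%; inconclusive = maximum activity change between -70% and -50%; inactive = maximum activity change above -50%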; also: % is scaled to controls: 0 for no effect and ±100 for the full control effect
Target sequence (Q12809 whole entry, looked up): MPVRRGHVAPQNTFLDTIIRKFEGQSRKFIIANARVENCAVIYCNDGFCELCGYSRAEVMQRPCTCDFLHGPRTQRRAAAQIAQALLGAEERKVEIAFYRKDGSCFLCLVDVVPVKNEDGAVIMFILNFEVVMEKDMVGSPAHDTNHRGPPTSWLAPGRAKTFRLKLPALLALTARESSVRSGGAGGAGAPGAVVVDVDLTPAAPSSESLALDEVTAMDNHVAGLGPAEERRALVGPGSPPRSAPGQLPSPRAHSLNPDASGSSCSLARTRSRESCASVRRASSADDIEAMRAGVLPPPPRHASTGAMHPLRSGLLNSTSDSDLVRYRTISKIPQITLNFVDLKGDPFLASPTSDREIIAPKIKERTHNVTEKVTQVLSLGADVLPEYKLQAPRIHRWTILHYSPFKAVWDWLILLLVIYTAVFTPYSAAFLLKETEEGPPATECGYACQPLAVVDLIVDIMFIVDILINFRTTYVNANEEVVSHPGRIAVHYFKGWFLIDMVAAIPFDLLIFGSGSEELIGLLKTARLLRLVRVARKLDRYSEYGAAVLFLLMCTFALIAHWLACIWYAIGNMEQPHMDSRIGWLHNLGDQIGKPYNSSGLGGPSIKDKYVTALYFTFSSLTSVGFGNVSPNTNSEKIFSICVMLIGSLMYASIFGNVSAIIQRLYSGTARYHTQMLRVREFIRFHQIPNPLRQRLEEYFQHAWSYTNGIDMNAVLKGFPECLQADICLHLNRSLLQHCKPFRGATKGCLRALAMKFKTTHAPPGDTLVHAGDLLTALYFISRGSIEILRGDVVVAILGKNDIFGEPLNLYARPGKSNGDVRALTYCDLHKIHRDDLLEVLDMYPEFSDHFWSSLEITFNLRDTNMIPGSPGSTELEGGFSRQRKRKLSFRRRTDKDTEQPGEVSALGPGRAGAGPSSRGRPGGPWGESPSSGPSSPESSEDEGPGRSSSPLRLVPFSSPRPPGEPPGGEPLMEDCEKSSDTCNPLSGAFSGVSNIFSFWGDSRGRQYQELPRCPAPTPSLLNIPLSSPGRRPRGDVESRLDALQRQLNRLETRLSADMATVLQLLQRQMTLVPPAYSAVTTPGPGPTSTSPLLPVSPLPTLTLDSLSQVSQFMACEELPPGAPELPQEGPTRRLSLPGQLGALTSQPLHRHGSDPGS
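U2OS cells transduced with wild-type KCNH2 virus are loaded with FluxOr dye for 45 min, and thallium flux is measured in kinetic reads before and after stimulation buffer. Rate constants are normalized to DMSO controls.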
Active calls of the source: *; [ ] = another dose, or the depositor's remark. The list is not random: actives were taken first. Their share in the collection is about 7.6%. Unless noted, calls follow the shape of the dose curve; as a rule, active = well fitted curve in the direction sought with a large enough effect; inconclusive = small, poorly fitted or top-dose-only effect, or another doubt; inactive = no such curve, though single readings can be large; an effect the other way counts as inactive or inconclusive.

O=C(c1ccc(CN2CCOCC2)cc1)N1CCN(c2ccccc2)CC1 was read as MCF10A rerep 4%, SW480 rereplic -1%, KB-3-1 cytotox inactive, KCNH2 3.1 block 11, KB-V1 cytotox inactive and hERG WT inh 19.
Screening CCc1ccc2c(c1)NC(=O)C2(C)Cc1ccccc1Cl (stereo unspecified) returned KB-3-1 cytotox inactive and KB-V1 cytotox inactive.
O=C(Nc1cccc2cccnc12)c1csc(COCCO)n1 was read as KB-3-1 cytotox inactive and KB-V1 cytotox inactive.
COC(=O)c1ccccc1S(=O)(=O)N1CCC(C(=O)OC(C)C(=O)Nc2ccccc2OC)CC1 (stereo unspecified) was read as MCF10A rerep 4%, SW480 rereplic 1%, KB-3-1 cytotox inactive, KCNH2 3.1 block 10, KB-V1 cytotox inactive and hERG WT inh 13.
Screening COc1ccc(-c2noc(CN(C)C(=O)c3ccc4c(c3)OCO4)n2)cc1 returned MCF10A rerep 4%, SW480 rereplic -11%, KB-3-1 cytotox inactive, KCNH2 3.1 block -1, KB-V1 cytotox inactive and hERG WT inh -4.
For O=C(Nc1nnc(C2CC2)s1)c1cccc(S(=O)(=O)N2CC(c3ccccc3)CC2=O)c1 (stereo unspecified) the results were MCF10A rerep 19%, SW480 rereplic -7%, KB-3-1 cytotox inactive, KCNH2 3.1 block 16, KB-V1 cytotox inactive and hERG WT inh 18.
O=C(Nc1ccc(Cl)cc1)c1csc(-c2ccccc2)n1 was read as MCF10A rerep 23µM*, SW480 rereplic 19%, KB-3-1 cytotox inactive, KCNH2 3.1 block -6, KB-V1 cytotox inconclusive and hERG WT inh -2.
`Cc1ccccc1-c1cc(-c2ccccc2O)n[nH]1` gave MCF10A rerep inconclusive, SW480 rereplic inconclusive, KB-3-1 cytotox inconclusive, KCNH2 3.1 block -8, KB-V1 cytotox 18µM* and hERG WT inh 6.
O=C(Nc1nc2ccccc2s1)c1cc2c(s1)-c1ccccc1OC2 was read as MCF10A rerep inconclusive, SW480 rereplic 6.5µM*, KB-3-1 cytotox inactive, KCNH2 3.1 block 10, KB-V1 cytotox inactive and hERG WT inh 10.
CCc1cc[n+](C2=C([O-])c3ccccc3C(=O)/C2=N\S(=O)(=O)c2cccs2)cc1 was read as MCF10A rerep inconclusive, SW480 rereplic 4.6µM*, KB-3-1 cytotox inactive, KCNH2 3.1 block 0, KB-V1 cytotox inactive and hERG WT inh -5.
Screening O=C(CCl)NCc1c(Cl)cccc1-n1cccc1 returned MCF10A rerep 18µM*, SW480 rereplic 25%, KB-3-1 cytotox inactive, KCNH2 3.1 block 6, KB-V1 cytotox inactive and hERG WT inh -3.
Screening CCOC(=O)C1=C(C)N=c2s/c(=C\c3ccc(OCC(=O)O)cc3)c(=O)n2C1c1ccccc1 (stereo unspecified) returned MCF10A rerep -4%, SW480 rereplic -15%[9.22 µM], KB-3-1 cytotox inactive, KCNH2 3.1 block 1, KB-V1 cytotox inconclusive and hERG WT inh 8.
`CCC/C(O)=C1\C(=O)CC(c2ccccc2)CC1=NCCc1c(C)[nH]c2ccccc12` (stereo unspecified) gave MCF10A rerep 2%, SW480 rereplic 3%, KB-3-1 cytotox inactive, KCNH2 3.1 block 11, KB-V1 cytotox inactive and hERG WT inh -8.
For CCOc1ccc(NC(=O)c2cc3c(-c4ccccc4F)nn(C)c3s2)cc1 the results were KB-3-1 cytotox inactive and KB-V1 cytotox inactive.
CCCCn1c2c(c(=N)c3c1CCC3)CCC2 was read as MCF10A rerep 2%, SW480 rereplic -3%[9.22 µM], KB-3-1 cytotox 4.1µM*, KCNH2 3.1 block -22, KB-V1 cytotox inactive and hERG WT inh -47.
Screening NC(=O)c1nsc(C(=O)N(Cc2ccco2)C(C(=O)NCc2ccccc2)c2ccc(O)cc2)c1N (stereo unspecified) returned MCF10A rerep 20%, SW480 rereplic 4%, KB-3-1 cytotox inactive, KCNH2 3.1 block 4, KB-V1 cytotox inactive and hERG WT inh 6.
O=C(NC12CC3CC(CC(C3)C1)C2)c1cccnc1 was read as MCF10A rerep -3%, SW480 rereplic -14%, KB-3-1 cytotox inactive, KCNH2 3.1 block 16, KB-V1 cytotox inactive and hERG WT inh 10.
`Cc1ccc(NC(=O)Cc2coc3ccc(C(C)C)cc23)cc1Cl` gave KB-3-1 cytotox inconclusive and KB-V1 cytotox 16µM*.
Screening O=C(Nc1cccc(-n2cnnn2)c1)c1ccoc1COc1ccc(Cl)cc1 returned MCF10A rerep -2%, SW480 rereplic -1%, KB-3-1 cytotox inactive, KCNH2 3.1 block -74*, KB-V1 cytotox inactive and hERG WT inh inconclusive.
Screening C[C@H](NC(=O)c1nc[nH]c1C(=O)N[C@H](C)c1ccccc1)C(=O)OC(C)(C)C returned MCF10A rerep 18%, SW480 rereplic -6%, KB-3-1 cytotox inactive and KB-V1 cytotox inconclusive.
CNC(=O)c1c(NC(=O)c2ccc(S(=O)(=O)N(C)c3ccccc3)cc2)sc2c1CCN(C(C)C)C2 was read as MCF10A rerep 15µM*, SW480 rereplic inconclusive, KB-3-1 cytotox inactive, KCNH2 3.1 block -13, KB-V1 cytotox inconclusive and hERG WT inh -16.
For Cc1cnc2c(c1)C(=O)c1ccccc1-2 the results were MCF10A rerep inconclusive, SW480 rereplic -11%, KB-3-1 cytotox inactive, KCNH2 3.1 block -111*, KB-V1 cytotox inactive and hERG WT inh 1.
Screening CC1CCN(c2ccc(C(=O)NCc3ccco3)cc2[N+](=O)[O-])CC1 returned MCF10A rerep 16%, SW480 rereplic 8%, KB-3-1 cytotox inactive, KCNH2 3.1 block -11, KB-V1 cytotox inconclusive and hERG WT inh -3.
Screening COc1ccc(NC(=O)c2ccc(-c3ccc([N+](=O)[O-])cc3)o2)cc1 returned MCF10A rerep 8%, SW480 rereplic -10%, KB-3-1 cytotox inactive, KCNH2 3.1 block -40, KB-V1 cytotox inactive and hERG WT inh 17.
`Cc1sc2ncnc(NC3CCN(Cc4ccccc4)CC3)c2c1C` gave MCF10A rerep 17%, SW480 rereplic 12%, KB-3-1 cytotox inconclusive, KCNH2 3.1 block inconclusive, KB-V1 cytotox 1.6µM* and hERG WT inh 19.
`N#CC1=C(N)N(c2ccc(Cl)cc2)C2=C(C(=O)CCC2)C1c1cc(CN2CCOCC2)cs1` (stereo unspecified) gave KB-3-1 cytotox inactive and KB-V1 cytotox inconclusive.
